PubChem BioAssay (Tox21)
Inconclusive results are not listed. Calls of active or inactive are those of the source. Unless noted, the call rests on the fitted dose curve; in most records, active means well fitted curve in the direction sought with a large enough effect in the repeat runs; inconclusive means weak or mixed curves; inactive means no such curve, though single readings can be large; an effect the other way counts as inactive or inconclusive.

Key:
[1] = qHTS assay for small molecule agonists of the p53 signaling pathway (AID 651631; calls by dose curve; further: nearly all actives have a fitted effect of over 15% in size; further: potency means the concentration at half of the fitted maximal effect)
In short: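 Fluorescence intensity from cleaved LiveBLAzer B/G substrate (2 h, room temperature) served as the signal. Beforehand, HCT-116 reporter cells bearing p53 response elements were treated 16 h at 37 °C with DMSO-dissolved compounds.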

[2] = qHTS assay for small molecules that induce genotoxicity in human embryonic kidney cells expressing luciferase-tagged ATAD5 (AID 651632); further: nearly all actives have a fitted effect of over 15% in size
In short: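 HEK293T cells carrying a luciferase reporter tagged to ATAD5 were exposed to compound or DMSO vehicle for 16 hr at 37C, 5% CO2. Amplite was added, and after 30 min at room temperature luciferase activity was read as a marker of ATAD5 induction.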

[3] = qHTS assay for small molecule agonists of the p53 signaling pathway - cell viability (AID 651633; calls by dose curve; further: nearly all actives have a fitted effect of over 30% in size; further: potency means the concentration at half of the fitted maximal effect)
In short: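 Viability counter-read: CellTiter-Glo luminescence (30 min, room temperature) in the same p53RE-bla plates. These plates had been exposed to compounds for 16 h at 37 C.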

[4] = qHTS assay for small molecule disruptors of the mitochondrial membrane potential (AID 720635); further: potency means the concentration at half of the fitted maximal effect
In short: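 Mitochondrial membrane potential tracked with Mito-MPS dye, red aggregates (ex 540/em 590 nm) against green monomers (ex 490/em 535 nm). Compound treatment 1 hr at 37C, dye 30 min in HepG2.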

[5] = qHTS assay to test for compound auto fluorescence at 590 nm (red) in HepG2 cells (AID 720674)
In short: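 Red autofluorescence (Ex/Em 540/590 nm, Rose Bengal sodium equivalents) was measured in HepG2 cells, 2,000 per well in MEM plus 10% FBS, plated overnight at 37 C. Readings were taken 1 hr after adding 23 nL compound or DMSO, at 37 C and 5% CO2.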

[6] = qHTS assay to test for compound auto fluorescence at 535 nm (green) in HepG2 cells (AID 720675)
[7] = qHTS assay to test for compound auto fluorescence at 460 nm (blue) in HEK293 cells (AID 720678); further: potency means the concentration at half of the fitted maximal effect
In short: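 Measured: blue fluorescence (Ex 405/Em 460 nm) of compound-treated HEK293 cells, incubated overnight at 37C with 5% CO2 and scaled to triamterene equivalents.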

[8] = qHTS assay to test for compound auto fluorescence at 590 nm (red) in HEK293 cells (AID 720679)
In short: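 Using HEK293 cells at 2,000 per well, the screen added 23 nL of each compound after cell attachment and incubated overnight (37C, 5% CO2). The plate reader then captured red-label fluorescence, Ex/Em 540/590nm.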

[9] = qHTS assay to test for compound auto fluorescence at 535 nm (green) in HEK293 cells (AID 720680)
[10] = qHTS assay to test for compound auto fluorescence at 460 nm (blue) in HEK293 cell free culture (AID 720681)
In short: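 Blue fluorescence (Ex 405/Em 460 nm, triamterene-equivalent) was read immediately after pin transfer of compound or DMSO into medium (DMEM, 10% FBS) without cells.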

[11] = qHTS assay to test for compound auto fluorescence at 590 nm (red) in HEK293 cell free culture (AID 720683)
In short: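 Red-channel autofluorescence of compounds in culture medium (DMEM, 10% FBS), no cells, measured at 540/590 nm. Rose Bengal sodium is the reference fluorophore for equivalence.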

[12] = qHTS assay to test for compound auto fluorescence at 590 nm (red) in HepG2 cell free culture (AID 720684)
In short: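 Steps: dispense MEM/10% FBS medium, no cells; pin compound or DMSO vehicle; read red channel, Ex/Em 540/590 nm. Output given as Rose Bengal sodium equivalents.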

[13] = qHTS assay to test for compound auto fluorescence at 460 nm (blue) in HepG2 cell free culture (AID 720685); further: potency means the concentration at half of the fitted maximal effect
In short: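 Compound (23 nL) or DMSO pinned into cell-free MEM with 10% FBS; blue fluorescence read at 405/460 nm excitation/emission, expressed as auto-fluorescence equivalency to triamterene.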

[14] = qHTS assay to test for compound auto fluorescence at 535 nm (green) in HepG2 cell free culture (AID 720686)
[15] = qHTS assay to test for compound auto fluorescence at 460 nm (blue) in HepG2 cells (AID 720687); further: potency means the concentration at half of the fitted maximal effect
In short: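 Blue-channel autofluorescence (Ex/Em 405/460 nm, triamterene-equivalent) was measured after 1 hr compound exposure at 37 C, 5% CO2. Cells were HepG2, plated overnight at 37 C in MEM plus 10% FBS.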

[16] = target: Glucocorticoid receptor (Homo sapiens) (UniProt P04150); test: qHTS assay to identify small molecule agonists of the glucocorticoid receptor (GR) signaling pathway (AID 720691; active means well fitted activation curve with a large enough effect in the signal ratio in the repeat runs, not every such curve was filed as active; the % refers to the signal ratio); settings: GR-bla HeLa, beta-lactamase reporter ratio, 18 h; activation: at 62.4 µM (top of the series)
In short: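 GR-bla HeLa cells (beta-lactamase reporter under glucocorticoid response element) were plated 4 h at 37 C/5% CO2, given compounds in DMSO, and incubated 18 h at 37 C. LiveBLAzer B/G FRET substrate was added for 2 h at room temperature, then fluorescence intensity read.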

[17] = qHTS assay for small molecule disruptors of the mitochondrial membrane potential - cell viability (AID 720634; calls by dose curve;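 further: human HepG2 liver cancer cells; nearly all actives have a fitted effect of over 20% in size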)
In short: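 HepG2 cells seeded overnight at 37 C, then exposed to compound or DMSO for 1 hr at 37 C, 5% CO2. m-MPI dye added, then CellTiter-Glo for 30 min at room temperature; viability read as ATP luminescence.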

[18] = qHTS assay to test for compound auto fluorescence at 535 nm (green) in HEK293 cell free culture (AID 720682)
In short: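 Intrinsic compound fluorescence is measured in culture medium containing 10% FBS, with excitation at 485 nm and detection at 535 nm, referenced to fluorescein.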

[19] = target: Glucocorticoid receptor (Homo sapiens) (UniProt P04150); test: qHTS assay to identify small molecule antagonists of the glucocorticoid receptor (GR) signaling pathway (AID 720692; active means well fitted inhibition curve with a large enough effect in the signal ratio in the repeat runs, not every such curve was filed as active; the % refers to the signal ratio; further: potency means the concentration at half of the fitted maximal effect)
In short: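 GR-bla HeLa cells (beta-lactamase reporter under glucocorticoid response element) were pre-plated 4 h at 37 C, treated with compounds plus 5 nM dexamethasone (final) for 18 h, then read by LiveBLAzer B/G FRET fluorescence after 2 h.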

[20] = qHTS assay for small molecules that induce genotoxicity in human embryonic kidney cells expressing luciferase-tagged ATAD5 - cell viability (AID 651634; calls by dose curve; further: nearly all actives have a fitted effect of over 25% in size)
In short: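 HEK293T cells expressing luciferase-tagged ATAD5 were exposed to compound or DMSO for 15.5 hr at 37C, 5% CO2. Viability was then read as live-cell protease activity by CellTiter-Fluor fluorescence after 30 min at 37C.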

Measured: Potency
Tags describe the fitted curve by direction and shape or compound fluorescence and quenching.

Glucocorticoid receptor (Homo sapiens), sequence (P04150 whole entry, looked up): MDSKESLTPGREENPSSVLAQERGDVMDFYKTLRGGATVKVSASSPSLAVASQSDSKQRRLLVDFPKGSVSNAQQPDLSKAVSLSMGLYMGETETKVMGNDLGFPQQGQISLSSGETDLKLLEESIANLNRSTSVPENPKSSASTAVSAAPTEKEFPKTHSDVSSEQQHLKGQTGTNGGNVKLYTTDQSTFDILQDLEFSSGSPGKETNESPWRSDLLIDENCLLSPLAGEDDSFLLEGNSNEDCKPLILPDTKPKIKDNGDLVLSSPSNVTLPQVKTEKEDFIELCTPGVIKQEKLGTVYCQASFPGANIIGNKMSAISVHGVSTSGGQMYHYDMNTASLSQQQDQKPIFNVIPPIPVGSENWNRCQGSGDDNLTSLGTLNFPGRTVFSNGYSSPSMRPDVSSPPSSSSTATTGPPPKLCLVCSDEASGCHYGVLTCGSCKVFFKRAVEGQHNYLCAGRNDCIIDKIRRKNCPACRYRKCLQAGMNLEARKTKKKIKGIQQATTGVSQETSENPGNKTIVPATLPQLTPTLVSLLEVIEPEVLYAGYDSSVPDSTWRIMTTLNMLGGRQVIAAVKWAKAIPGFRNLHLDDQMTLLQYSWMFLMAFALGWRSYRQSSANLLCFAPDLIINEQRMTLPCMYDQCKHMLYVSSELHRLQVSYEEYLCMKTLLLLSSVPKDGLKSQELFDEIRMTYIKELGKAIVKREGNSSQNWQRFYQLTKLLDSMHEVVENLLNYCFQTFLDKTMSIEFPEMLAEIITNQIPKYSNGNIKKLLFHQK

OCC1(CO)COC(C(Cl)(Cl)Cl)OC1
not listed: [17] | [18] | [19] | [20]
inactive: all other assays above

O=C1C2CC3CC1CC(O)(C3)C2
not listed: [20]
inactive: all other assays above

CCCC(=O)c1cc(O)c(O)cc1O
active: [1] 68.6 µM | [4] 5.45 µM
not listed: [17] | [19] | [20]
inactive: all other assays above

NCCO/C=C/[C@H](N)C(=O)O
not listed: [20]
inactive: all other assays above

CCOC(=O)Cc1ccc(-c2ccccc2)cc1
not listed: [16] | [17] | [19] | [20]
inactive: all other assays above

CNCC(=O)N[C@@H](CCCN=C(N)N)C(=O)N[C@H](C(=O)N[C@@H](Cc1ccc(O)cc1)C(=O)N[C@H](C(=O)N[C@@H](Cc1cnc[nH]1)C(=O)N1CCC[C@H]1C(=O)N[C@@H](C)C(=O)O)C(C)C)C(C)C
not listed: [17] | [20]
inactive: all other assays above

C[C@H](O)CN(C)C
not listed: [4] | [16] | [19] | [20]
inactive: all other assays above

CC[C@H]1OC(=O)C[C@@H](O)[C@H](C)[C@@H](O[C@@H]2O[C@H](C)[C@@H](O)[C@H](N(C)C)[C@H]2O)[C@@H](CCN2C[C@H](C)C[C@H](C)C2)C[C@@H](C)C(=O)/C=C/C(C)=C/[C@@H]1CO[C@@H]1O[C@H](C)[C@@H](O)[C@@H](OC)[C@H]1OC
not listed: [8] | [18] | [19] | [20]
inactive: all other assays above

CC1CCCCN1CCCOC(=O)c1ccccc1 (stereo unspecified)
not listed: [20]
inactive: all other assays above

CN(Cc1ccccc1)Cc1ccccc1
not listed: [10] | [16] | [18] | [19] | [20]
inactive: all other assays above

O=C(O)c1cc(=O)c2c3nc4ccccc4oc-3cc(=O)c2[nH]1
active: [4] 21.1 µM
not listed: [10] | [19] | [20]
inactive: all other assays above

C[C@]12O[C@H](C[C@]1(O)CO)n1c3ccccc3c3c4c(c5c6ccccc6n2c5c31)CNC4=O
active: [1] 0.075 µM | [3] 0.944 µM | [4] 3.76 µM
not listed: [16] | [17] | [19] | [20]
inactive: all other assays above

NC(=O)c1cc[n+](CC2=C(C(=O)O)N3C(=O)[C@@H](NC(=O)C(c4ccccc4)S(=O)(=O)[O-])[C@H]3SC2)cc1 (stereo partly specified)
not listed: [16] | [17] | [19] | [20]
inactive: all other assays above

CC(C)(O/N=C(\C(=O)N[C@@H]1C(=O)N2C(C(=O)[O-])=C(C[n+]3ccccc3)CS[C@H]12)c1csc(N)n1)C(=O)O
not listed: [19] | [20]
inactive: all other assays above

CN[C@H](CC(C)C)C(=O)N[C@H]1C(=O)N[C@@H](CC(N)=O)C(=O)N[C@H]2C(=O)N[C@H]3C(=O)N[C@H](C(=O)N[C@@H](C(=O)O)c4cc(O)cc(O)c4-c4cc3ccc4O)[C@H](O)c3ccc(c(Cl)c3)Oc3cc2cc(c3O[C@@H]2O[C@H](CO)[C@@H](O)[C@H](O)[C@H]2O[C@H]2C[C@](C)(N)C(O)[C@H](C)O2)Oc2ccc(cc2Cl)[C@H]1O (stereo partly specified)
not listed: [18] | [20]
inactive: all other assays above

NS(=O)(=O)c1cc(Cl)c(Cl)c(S(N)(=O)=O)c1
not listed: [8] | [20]
inactive: all other assays above

O=C(N[C@H](CO)[C@H](O)c1ccc([N+](=O)[O-])cc1)C(Cl)Cl
not listed: [4] | [8] | [16] | [19] | [20]
inactive: all other assays above

COc1cc(NS(C)(=O)=O)ccc1Nc1c2ccccc2nc2ccccc12
active: [1] 1.68 µM | [3] 18.8 µM | [4] 8.8 µM | [7] 11.2 µM [fluorescent] | [13] 12.6 µM [fluorescent] | [15] 12.6 µM [fluorescent]
not listed: [2] | [10] | [16] | [19] | [20]
inactive: all other assays above

c1ccc(-c2ccc(C(c3ccccc3)n3ccnc3)cc2)cc1 (stereo unspecified)
active: [1] 29.8 µM | [19] 23.9 µM
not listed: [3] | [4] | [16]
inactive: all other assays above
